Hits are enriched below; roughly 19% of the tested compounds scored in any of these assays.
TDP1 block: TDP1 (human) enzyme inhibition; Q9NUW8; Potency, µM (doses to about 130 µM), for the others: at the highest dose activity change, negative = inhibition, hits mostly inhibitors; recombinant TDP1, AlphaScreen DNA substrate cleavage; 0.28% of 350,000 active; note: potency is the fitted concentration of half-maximal effect; nearly all actives have a fitted effect of over 40% in size
Target sequence (Q9NUW8 whole entry, looked up): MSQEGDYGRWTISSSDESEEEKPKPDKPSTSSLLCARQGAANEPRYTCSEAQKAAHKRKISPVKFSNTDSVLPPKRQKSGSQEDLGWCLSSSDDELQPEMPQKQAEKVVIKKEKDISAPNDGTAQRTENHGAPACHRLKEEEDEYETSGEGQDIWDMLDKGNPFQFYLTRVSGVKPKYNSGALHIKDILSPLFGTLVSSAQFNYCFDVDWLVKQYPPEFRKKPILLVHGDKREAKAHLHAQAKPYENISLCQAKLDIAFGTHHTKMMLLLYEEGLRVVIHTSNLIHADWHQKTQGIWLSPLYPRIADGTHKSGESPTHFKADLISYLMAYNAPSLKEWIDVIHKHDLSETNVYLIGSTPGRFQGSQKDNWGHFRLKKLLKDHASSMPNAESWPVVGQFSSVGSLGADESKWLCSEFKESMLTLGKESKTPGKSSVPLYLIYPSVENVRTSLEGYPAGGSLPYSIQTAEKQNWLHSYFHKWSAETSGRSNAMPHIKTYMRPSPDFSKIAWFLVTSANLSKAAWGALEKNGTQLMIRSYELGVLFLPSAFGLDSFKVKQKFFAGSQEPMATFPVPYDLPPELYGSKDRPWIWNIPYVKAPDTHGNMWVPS
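Tdp1 1 nM final; 15 min RT w/ cpd; substrate 15 nM, 5 min; beads 10 ug/ml, 10 min; AlphaScreen read. Neg ctrl: no enzyme.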
Giardia killer: kills Giardia lamblia; activity change, % at 7.66 µM, hits read low; Giardia lamblia trophozoite viability; 0.15% of 340,000 active; in the data active = activity change below about -80%; inconclusive = between about -30% and that limit;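 note: parasites exposed to compound for two days anaerobically before the ATP read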
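Luminescence from cellular ATP indicates surviving trophozoites (100 cells/well) following 48 hrs anaerobic compound treatment at 37 deg C; signal develops 15-30 min at room temperature.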
ELG1 repair inh: inhibitors of ELG1-dependent DNA repair in HEK293T cells; HEK293T ELG1-luciferase reporter, luminescence, 16 h; DNA damage induced by 5-fluorouridine; Potency, µM (top dose mostly 46.1 µM), for inactives: top-dose activity change, negative = inhibition, hits mostly inhibitors; 2.3% of 330,000 active; AID 504467; note: potency is the fitted concentration of half-maximal effect; nearly all actives have a fitted effect of over 55% in size
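HEK293T cells expressing luciferase-tagged ELG1 (2,000/well) received 5-Fluorouridine plus compound or DMSO for 16 hr at 37 °C. Luciferase was read by ONE-Glo luminescence after 30 min at room temperature.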
TDP1 cell noCPT: qHTS for Inhibitors of human tyrosyl-DNA phosphodiesterase 1 (TDP1): qHTS in cells in absence of CPT | Potency, µM (titrated, usually from 46.2 µM), for inactives: top-dose activity change, negative = growth inhibition, usual class: inhibitors | 15% of 420,000 active | DT40 Tdp1-/- hTDP1 cells, no CPT, ATP luminescence, 48 h | AID 686978, 2013; note: potency is the fitted concentration of half-maximal effect; nearly all actives have a fitted effect of over 55% in size
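Camptothecin absent (DMSO only). Human TDP1-complemented DT40 knockout cells, 400 cells/well, 37 °C for minimum 48 hr; ATP measured via CellTiter-Glo, 30 min dark incubation, luminescence.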
DT40 TDP1 CPT: DT40-hTDP1 cell growth loss with CPT | Potency, µM (doses to about 46.2 µM), inactives show at the highest dose activity change, negative = growth inhibition, actives largely listed as inhibitors | 12% of 420,000 active | AID 686979 | chicken DT40 Tdp1-/-;hTDP1 cells + 20 nM CPT, ATP luminescence, 48 h; note: potency is the fitted concentration of half-maximal effect; nearly all actives have a fitted effect of over 55% in size
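Chicken DT40 Tdp1-/- cells stably complemented with human TDP1 were seeded at 400 cells/well in medium containing 20 nM camptothecin, exposed to pin-transferred compounds, and grown at 37 °C for at least 48 hr. Viability was read as ATP luminescence.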
IL1B secr inh: inhibitors of inflammasome signaling (IL-1 beta secretion). AID 743279. THP-1 LPS/ATP IL-1B secretion, AlphaLISA, 16 h; hits give low values. activity change, % at 57.5 µM. 4.7% of 360,000 active; in the data active = activity change below about -50%; inconclusive = mostly about -30% to -49%
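THP-1 cells pretreated 1 hr with compounds (up to 57.5 uM final), then stimulated with LPS (250 ng/mL final) plus ATP (1.25 mM final); secreted IL-1B measured by AlphaLISA after 16 hr, decreased signal indicating inhibition.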
The depositor's hits bear a star; ? = inconclusive; nt = no result shown; [ ] = dose if it differs, or a comment. Unless noted, calls come from the whole dose curve; as a rule, active = well fitted curve in the direction sought with a large enough effect; inconclusive = small, poorly fitted or top-dose-only effect, or another doubt; inactive = no such curve, though single readings can be large; an effect the other way counts as inactive or inconclusive. % is set by controls: 0 for no effect and ±100 for the full control effect.

SMILES	TDP1 block	Giardia killer	ELG1 repair inh	TDP1 cell noCPT	DT40 TDP1 CPT	IL1B secr inh
CC(OC(=O)c1ccc([N+](=O)[O-])o1)C(=O)Nc1nc(-c2ccc(F)c(F)c2)cs1 (stereo unspecified)	-1%	3	?	21µM*	21µM*	?
COc1ccc(NC(=O)CN(c2ccc(C)cc2)S(=O)(=O)c2cccs2)cc1OC	-2%	nt	nt	-2%	2%	nt
O=C(c1nc(-c2ccccc2)n(-c2ccccc2)n1)N1CCN(S(=O)(=O)c2ccccc2)CC1	3%	11	18µM*	?	-30%	-29
CCSc1nc2ccccc2c(OCc2ccccc2Cl)c1C(=O)OC	-8%	nt	nt	?	?	nt
N#C/C(=C\c1ccc(O)c(O)c1)C(=O)N1CCCC1	3%	23	-22%	13µM*	?	31
C=C1C(=O)O[C@H]2[C@H]1CC/C(C)=C\CC[C@@]1(C)O[C@@H]21	nt	nt	nt	2.7µM*	2.4µM*	nt
COc1cccc(C(=O)N(Cc2ccccc2)Cc2cc3cc4c(cc3[nH]c2=O)OCCO4)c1	-1%	9	?	21µM*	13µM*	-11
CC1CC1C(=O)N(CCC1=CCCCC1)c1c(N)n(Cc2ccccc2)c(=O)[nH]c1=O (stereo unspecified)	nt	-20	-16%	-17%	-6%	-9
COc1ccc(Cn2c(C(=O)O)c(CNCc3ccc(OC)cc3OC)c3ccc(C)cc32)cc1	6%	nt	nt	9.2µM*	15µM*	nt
CCOC(=O)C1CCN(CC(O)COc2ccc(C(C)(C)CC)cc2)CC1 (stereo unspecified)	0%	-6	-17%	18µM*	16µM*	?
Cc1ccccc1C1=NC(C(F)(F)F)(C(F)(F)F)c2c(n(C)c(=O)n(C)c2=O)N1	-5%	5	?	23µM*	?	-5
COc1ccccc1CNc1nc(NC(C)C)nc2cc(-c3ccccc3)sc12	nt	nt	nt	4.1µM*	2.6µM*	-115*
Cc1ccc(S(=O)(=O)N2CCN(C(=O)[C@H](Cc3ccccc3)NC(=O)c3ccco3)CC2)cc1C	1%	-5	-21%	16µM*	?	-6
CCNC(=O)/C(C#N)=C/c1c(N2CCN(c3cccc(Cl)c3)CC2)nc2c(C)cccn2c1=O	nt	-4	-12%	?	?	47
Cc1cccc(C)c1NC(=O)C(c1ccnc2ccccc12)N1CCN(C)CC1 (stereo unspecified)	nt	nt	nt	18µM*	?	31
Cc1ccc(NC(=Nc2ccc(Br)cc2)N2CCOCC2)cc1C	5%	11	-11%	21µM*	?	-66*
Cc1nc(N2CCC(C)CC2)c(C#N)c(C)c1[N+](=O)[O-]	1%	-4	-2%	-14%	-1%	26
Cc1c(C(=O)N(CCO)C(C)C)cnn1-c1ncc2c(n1)-c1ccccc1CCC2	nt	nt	nt	?	4%	nt
CCc1cccc(C)c1Nc1c(-c2cccs2)nc2nc(C)cc(C)n12	5%	nt	nt	?	?	nt
Cc1cc(C)cc(NC(=O)COc2cccc3c(=O)n(C)ccc23)c1	-5%	nt	nt	?	?	nt
CCN1CC(CN(C)Cc2cn(-c3cccc(C)c3)nc2-c2cccc(F)c2)CC1=O (stereo unspecified)	0%	-3	-17%	18µM*	16µM*	?
COc1ccc(OC)c(S(=O)(=O)NCC(c2cccs2)N2CCc3ccccc3C2)c1 (stereo unspecified)	nt	21	29%	?	16µM*	3
Cc1cc2c(C)nc(Cc3ccccc3)nc2o1	5%	-2	18µM*	-19%	-12%	-7
COc1ccccc1Nc1nc(-c2sc(N)nc2C)cs1	nt	-22	?	?	-15%	-12
CN(C)C(=O)/C(=C\c1ccc(-c2cccc([N+](=O)[O-])c2)o1)NC(=O)c1ccccc1	11%	-18	21µM*	16µM*	15µM*	-16
SMILES	TDP1 block	Giardia killer	ELG1 repair inh	TDP1 cell noCPT	DT40 TDP1 CPT	IL1B secr inh
Cc1nc(N2CCN(Cc3nc4ccccc4[nH]3)CC2)c2oc3ccccc3c2n1	8%	8	?	18µM*	?	?
O=C(c1cc(C(F)(F)F)cc(C(F)(F)F)c1)N1CCC[C@@]2(CCN(Cc3ccncc3)C2)C1	nt	nt	nt	?	-13%	nt
Cc1ccc(-n2cc(CNC(C)c3cnn(C)c3C)c(-c3ccc(F)cc3)n2)cc1 (stereo unspecified)	nt	21	-6%	2.9µM*	5.2µM*	?
COc1ccc(C2c3c(nc(CCc4ccccc4)[nH]c3=O)Oc3ccc4ccccc4c32)cc1OC (stereo unspecified)	1%	nt	nt	nt	nt	nt
Cn1nnnc1Sc1ncnc2scc(-c3cccs3)c12	nt	-14	?	nt	nt	nt
Clc1ccc(-c2csc3ncnc(N4CCc5ccccc5C4)c23)cc1	-3%	-1	0%	21µM*	?	20
COc1ccc(-c2sc(NC(=O)c3ccc(C)cc3)nc2-c2ccc([N+](=O)[O-])cc2)cc1	3%	6	-10%	?	23µM*	-9
CCCN(C(=O)CSc1n[nH]c(-c2ccc(OC)cc2)n1)c1c(N)n(Cc2ccccc2)c(=O)[nH]c1=O	1%	2	16%	-23%	-24%	32
COc1ccc(-c2cc3cc(OC)c(OC)cc3cn2)cc1	2%	-4	?	?	?	-12
CCOC(=O)CC1CCCCN1C(=O)c1ccc2oc(CCc3ccccc3)nc2c1 (stereo unspecified)	4%	-14	25%	15µM*	21µM*	22
CCN(CC)c1ccc(NC(=O)c2c(OC)cccc2OC)c(C)c1	-1%	14	nt	-10%	-12%	-28
COC(=O)N/N=C(/c1ccccc1)C1CCCCC1	-5%	nt	-1%	nt	nt	nt
CCNC(=S)NN(c1ccccc1)c1ccccc1	-3%	-4	?	-7%	-11%	5
CCc1nn(CCCC(=O)N(C)Cc2ccccc2)c(=O)c2cc3occc3n12	3%	-3	7%	?	16µM*	5
CN(C)C1=NC[C@H](Cc2ccccc2)N1CCCC1CCCC1	nt	9	-5%	21µM*	16µM*	?
Nc1c(C(=O)NCCc2ccccc2)sc2nc(N3CCOCC3)c3c(c12)CCCC3	0%	-14	-16%	23µM*	16µM*	?
COc1cccc2cc(C(=O)NCc3ccc(Cl)cc3)c(=O)oc12	-2%[0.0935 µM]	11	8%	?	3%	4
Cc1ccc(NC(=O)CN(C)C(=O)COc2ccccc2-c2ccccc2)cc1	1%	-14	?	15µM*	-29%	-65*
Cc1ccc(CNc2ncnc3sc(C(=O)N4CCC(N5CCCC(O)C5)CC4)c(C)c23)o1 (stereo unspecified)	nt	nt	nt	2%	2%[9.04 µM]	nt
